From PubChem
Rows were chosen to be rich in hits. Some 3.1% of all compounds tested hit in one or more screens of this group.
Calb FLC = affects C. albicans growth with fluconazole | C. albicans CaCi-2 (fluconazole-resistant clinical isolate) + fluconazole, Alamar Blue growth, 48 h | growth inhibition, % (test concentration not listed) | 300,000 tested, 0.57% active | AID 1979;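 active means growth inhibition above about 58% in most replicates, limit read from the data, passing the limit was not always enough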;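 further: all wells also contain fluconazole at 8 µg/ml as a sub-toxic cotreatment; 0% = median of DMSO wells and 100% = median of geldanamycin control wells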
ATG4B inhibitor = inhibitors of human ATG4B cysteine protease | Q9Y4P1 | AID 504462 | inhibition, % at 8.33 µM | ATG4B cleavage of LC3-PLA2, NBD-HPC fluorescence, 1 h | 340,000 tested, 0.51% active; in the data active means inhibition above about 40%
NadD inh = NadD (S. aureus) enzyme inhibition. inhibition, % at 20 µM. AID 602399. purified NadD enzyme, colorimetric absorbance read-out. 360,000 tested, 0.78% active; in the data active means inhibition above about 26%
FAS-TE inh = FAS thioesterase (human) inhibition | AID 602261 | inhibition, % at 15 µM | recombinant FAS-TE, OMFH fluorogenic substrate, fluorescence endpoint | 360,000 tested, 0.67% active | P49327;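 active means compounds whose normalised, plate-corrected inhibition of enzyme fluorescence in the single-dose primary screen is 50% or more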;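 further: 0% = DMSO with enzyme and 100% = substrate without enzyme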
Mot1-301 SUMO = blocks SUMOylation pathway, rescuing yeast Mot1-301 growth. 320,000 tested, 1% active. growth rescue, % at 18.8 µM. S. cerevisiae Mot1-301 growth rescue, ATP luminescence, 38.5C; percent above DMSO median, 100 means doubled;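 active means every valid replicate shows activation above 250% relative to neutral control wells; inactive means the rest, any valid replicate at or below 250%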;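 further: OY570 slx delta 5 strain wells were the positive control but not used for scaling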
NadD inh conf = NadD (S. aureus) inhibition, single concentration confirmation. AID 624309. purified S. aureus NadD, colorimetric enzyme assay. shares compounds with NadD inh. 2,000 tested, 13% active. inhibition, % at 20 µM; in the data active means inhibition mostly above about 42%, no sharp cut-off; inactive means mostly below about 42%
* marks the source's active call; other numbers are inactive results; u = inconclusive; x = no result shown.

SMILES	Calb FLC	ATG4B inhibitor	NadD inh	FAS-TE inh	Mot1-301 SUMO	NadD inh conf
O=C(CN1CCCCC1)Nc1nnc(-c2ccc([N+](=O)[O-])cc2)s1	-2	6	33*	23	-20	13
O=C(/C=C/c1ccc2ccccc2c1)c1ccoc1	0	9	30*	7	176	-4
CC(C)(C)c1ccc(C(=O)NCC(=O)OCC(=O)N2CCCC2)cc1	x	0	-2	-5	2	x
CCCCCC(=O)Nc1ccc(S(=O)(=O)NC2=NCCCCC2)cc1	x	-6	0	-8	-15	x
CC(C)C(=O)NCCc1nc(-c2ccc(Cl)cc2)no1	-1	-4	-3	-7	8	x
COCCCn1cc(CN2CC(N3CCCCC3)CS2(=O)=O)nn1 (stereo not given)	x	x	8	-9	x	x
CN1CCN(c2ccc(S(=O)(=O)N3CCOCC3)cc2NC(=O)CSCc2ccccc2)CC1	x	-17	-9	-6	-8	x
CCOc1ccc(/C=C/C(=O)c2cc(Br)ccc(=O)c2O)cc1	x	29	32*	26	-19	15
CC(=O)c1ccc(Nc2nc(C(N)C(C)C)cs2)cc1 (stereo not given)	x	x	-6	-2	x	x
Cc1cc(C)n(-c2nc(N(c3ccccc3)c3ccccc3)nc(-n3nc(C)cc3C)n2)n1	18	0	42*	26	-7	22
COc1ccc(-c2cc(C(=O)Nc3cccc(S(=O)(=O)NCc4ccco4)c3)c3ccccc3n2)cc1OC	-2	-4	58*	20	-7	45*
CC(C)=CCN1CCN(Cc2c[nH]c3ccccc23)CC1CCO (stereo not given)	-11	-1	-2	0	-15	x
COC(=O)C1=C(O)/C(=C\c2ccc(CNC(=O)C(=O)Nc3ccc(C)c(C)c3)o2)N=C1C	-10	8	34*	-13	8	7
O=C(CNc1cccc2ccccc12)N/N=C/c1ccc(OC(=O)/C=C/c2ccco2)cc1	0	-5	40*	28	x	13
COc1ccccc1Cc1c(-c2ccco2)nc2ccc(Cl)cn12	x	x	30*	1	x	6
CCCCCC1CC(CC(=O)Nc2ccc([N+](=O)[O-])cc2)OC1=O (stereo not given)	-3	-7	-2	16	-12	x
COCOCCn1cc(CN2CCS(=O)(=O)N(Cc3ccc(-c4ccc(OC)c(OC)c4)cc3)C(C)C2=O)nn1 (stereo not given)	x	x	-5	-5	x	x
O=C(c1ccc2c(=O)n(Cc3ccco3)c(=S)[nH]c2c1)N1CCN(c2ccccc2)CC1	x	-16	28*	23	-2	24
Cc1cc(-c2csc(NC(=O)c3cc4ccccc4o3)n2)c(C)n1C	-26	7	36*	-6	-3	8
Cc1cc2nc(-c3cccc(Cl)c3)c(Cc3ccsc3)n2c(C)c1Br	x	x	17	5	x	x
C(=C\c1ccccc1)/C=N/Nc1nc(N2CCCCC2)nc(N2CCCCC2)n1	93*	-6	35*	-9	2	17
Cc1ccc(NC(=O)CN2C(=O)NC(Cc3ccccc3)C2=O)c(Br)c1 (stereo not given)	9	-4	-4	0	-2	x
CCOC(=O)C1=C(O)/C(=C/c2ccc(CNC(=O)C(=O)Nc3ccc(C)cc3)o2)N=C1C	u	-3	46*	-4	0	6
COc1ccc(CCNC(=O)c2ccc([N+](=O)[O-])cc2Cl)cc1OC	11	-8	-7	-2	11	x
COc1c(C(O)CC(C)C)ccc2c1C(=O)OCc1cc(C)cc(O)c1O2 (stereo not given)	9	-24	92*	17	-24	-2
SMILES	Calb FLC	ATG4B inhibitor	NadD inh	FAS-TE inh	Mot1-301 SUMO	NadD inh conf
COc1ccccc1Nc1ccc(C(=O)NCc2cccs2)cn1	-5	-2	0	0	3	x
Cc1cccc(COc2ccc(/C=N/NC(=O)c3nnn(-c4nonc4N)c3CN3CCCCC3)cc2)c1	0	-10	31*	16	16	10
Cc1ccc(Cn2c(N)c(S(=O)(=O)c3cccs3)c3nc4ccccc4nc32)cc1	-3	-3	32*	-1	7	30
CS(=O)(=O)N1CCc2cc(-c3csc(NC(=O)C(c4ccccc4)c4ccccc4)n3)ccc21	7	-8	30*	48	0	31
CCOC(=O)c1[nH]c(C)c(C(=O)OCC(=O)N2CC(=O)Nc3ccccc32)c1C	16	0	0	-8	261	x
Cc1ccc(/C=C2\SC(=S)N(CCCC(=O)NNC(=O)c3ccccc3O)C2=O)cc1	-3	2	27	10	116	x
C#CCn1c(=NC(=O)c2cc(-c3cccs3)nc3ccccc23)sc2cc(S(N)(=O)=O)ccc21	10	10	53*	11	5	55*
COc1ccc(CCNC(=O)CSc2nc(-c3ccco3)cc(C(F)(F)F)n2)cc1OC	-6	4	1	-5	6	x
CNc1ccc2ncc(-c3ccccc3C(C)=O)n2n1	x	x	-4	-4	x	x
Cc1ccc(-n2c(=O)c3cc4c(=O)n(-c5ccc(C)c(C)c5)c(=O)c4c(C(=O)c4ccc(C(=O)O)cc4)c3c2=O)cc1C	4	-11	34*	1	279	11
CC(C)N(C(C)C)S(=O)(=O)c1ccc(N2CCc3ccccc3C2)nc1	12	7	-5	46	-9	x
Cc1cc(C)nc(NC(=NCCc2c[nH]c3ccccc23)NC(=O)Nc2cccc([N+](=O)[O-])c2)n1	1	-9	49*	16	23	8
Cc1ccc(C(=O)NCCSc2ccccc2)cc1S(=O)(=O)Nc1ccccc1	-2	-8	-11	23	-1	x
Cc1nn(Cc2c(Cl)cccc2Cl)c(C)c1NC(=O)c1cn(-c2ccccc2)nc1-c1ccccc1	2	2	34*	-2	3	6
Cc1cc(-c2nnc3n2N=C(c2ccc(-c4ccccc4)cc2)CS3)n[nH]1	9	-27	27	-10	-5	x
Cc1cc2nc(-c3ccco3)c(Cc3ccccc3C(F)(F)F)n2c(C)c1Br	x	x	42*	23	x	28
O=C(CCCCCn1c(=S)[nH]c2cc3c(cc2c1=O)OCO3)N1CCN(c2ccccc2)CC1	0	7	24	-5	13	x
Cc1cccc(C)c1-n1nnnc1C(c1ccnc2ccccc12)N(CCC#N)Cc1ccccc1 (stereo not given)	x	x	8	22	x	x
COC(=O)N/N=C/c1cc(N=Nc2ccccc2Cl)ccc1O	-12	7	2	6	113	x
COc1ccc(N2C(=O)CC(NCC#N)C2=O)cc1 (stereo not given)	0	1	5	-5	-8	x
CCCn1cc(S(=O)(=O)c2ccc(C)cc2)c(=O)c2cc(OC)c(OC)cc21	1	0	1	43	16	x
